Experimental data as given in the supplement of paper PMC8728848.
This is one part of a sample in which the strongest signals are shown more often than they occur.

B1: Siglec 6 (Homo sapiens), O43699 (protein)
chain: MLPLLLPLLWAGALAQERRFQLEGPESLTVQEGLCVLVPCRLPTTLPASYYGYGYWFLEGADVPVATNDPDEEVQEETRGRFHLLWDPRRKNCSLSIRDARRRDNAAYFFRLKSKWMKYGYTSSKLSVRVMALTHRPNISIPGTLESGHPSNLTCSVPWVCEQGTPPIFSWMSAAPTSLGPRTTQSSVLTITPRPQDHSTNLTCQVTFPGAGVTMERTIQLNVSYAPQKVAISIFQGNSAAFKILQNTSSLPVLEGQALRLLCDADGNPPAHLSWFQGFPALNATPISNTGVLELPQVGSAEEGDFTCRAQHPLGSLQISLSLFVHWKPEGRAGGVLGAVWGASITTLVFLCVCFIFRVKTRRKKAAQPVQNTDDVNPVMVSGSRGHQHQFQTGIVSDHPAEAGPISEDEQELHYAVLHFHKVQPQEPKVTDTEYSEIKIHK
B2: CD23 (Homo sapiens) (protein)
chain: MELQVSSGFVCNTCPEKWINFQRKCYYFGKGTKQWVHARYACDDMEGQLVSIHSPEEQDFLTKHASHTGSWIGLRNLDLKGEFIWVDGSHVDYSNWAPGEPTSRSQGEDCVMMRGSGRWNDAFCDRKLGAWVCDRLATCTPPASEGSAESMGPDSRPDPDGRLPTPSAPLHS

Legend:
Test in all cases: glycan array binding signal (z-score within array); higher = stronger binding
Settings in all cases: glycan notation: IUPAC condensed, linker removed
[1] = molecular target: Fuc(a1-2)Gal(b1-4)[Fuc(a1-3)]GlcNAc
In short: (§1)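 Glycan array data came from 3228 arrays in the Consortium for Functional Glycomics database, and only arrays with an available protein sequence were kept. Glycan names were put into IUPAC-condensed notation, and columns mapping to the same glycan were averaged. The binding signal is a within-array Z-score, averaged across arrays of one protein sequence run at different concentrations or buffers and across linkers. A negative Z-score can be read as non-binding.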

[2] = molecular target: Fuc(a1-2)[Gal(a1-4)]Gal(b1-4)GalNAc
In short: as §1

Gal(a1-2)Gal = molecular target: Gal(a1-2)Gal
In short: as §1

Gal(a1-3)Gal(b1-3)GlcNAc = molecular target: Gal(a1-3)Gal(b1-3)GlcNAc
In short: as §1

Gal(a1-4)GlcNAc = molecular target: Gal(a1-4)GlcNAc
In short: as §1

[3] = molecular target: Gal(b1-3)[Neu5Ac(a2-6)]GlcNAc
In short: as §1

[4] = molecular target: Gal(b1-4)GlcNAc(b1-2)Man(a1-3)[Gal(b1-4)GlcNAc(b1-2)Man(a1-6)]Man(b1-4)GlcNAc(b1-4)GlcNAc
In short: as §1

[5] = molecular target: Gal(b1-4)GlcNAc(b1-6)[Gal(b1-3)]GalNAc
In short: as §1

Gal3S(b1-4)GlcNAc6S = molecular target: Gal3S(b1-4)GlcNAc6S
In short: as §1

Gal3S6S(b1-4)GlcNAc = molecular target: Gal3S6S(b1-4)GlcNAc
In short: as §1

Gal3S6S(b1-4)GlcNAc6S = molecular target: Gal3S6S(b1-4)GlcNAc6S
In short: as §1

Gal4S6S(b1-4)GlcNAc = molecular target: Gal4S6S(b1-4)GlcNAc
In short: as §1

Gal6S(b1-4)Glc = molecular target: Gal6S(b1-4)Glc
In short: as §1

[6] = molecular target: Man(a1-2)Man(a1-3)[Man(a1-6)]Man(a1-6)[Man(a1-2)Man(a1-3)]Man(b1-4)GlcNAc(b1-4)GlcNAc
In short: as §1

[7] = molecular target: Neu5Ac(a2-3)Gal(b1-3)[Fuc(a1-4)]GlcNAc
In short: as §1

Neu5Ac(a2-3)Gal(b1-4)Glc = molecular target: Neu5Ac(a2-3)Gal(b1-4)Glc
In short: as §1

[8] = molecular target: Neu5Ac(a2-6)Gal(b1-4)GlcNAc(b1-3)Gal(b1-4)GlcNAc
In short: as §1

[9] = molecular target: Neu5Ac(a2-8)Neu5Ac(a2-3)Gal(b1-4)Glc
In short: as §1

[10] = molecular target: Neu5Ac9Ac(a2-6)Gal(b1-4)GlcNAc
In short: as §1

[11] = molecular target: Neu5Gc(a2-3)Gal(b1-3)GlcNAc
In short: as §1

[12] = molecular target: Fuc(a1-2)Gal(b1-4)GlcNAc6S
In short: as §1

Fuc(a1-2)[Gal(a1-3)]Gal = molecular target: Fuc(a1-2)[Gal(a1-3)]Gal
In short: as §1

[13] = molecular target: Fuc(a1-2)[Gal(a1-3)]Gal(b1-3)GlcNAc
In short: as §1

[14] = molecular target: Fuc(a1-2)[Gal(a1-3)]Gal(b1-4)[Fuc(a1-3)]GlcNAc
In short: as §1

[15] = molecular target: Fuc(a1-2)[GalNAc(a1-3)]Gal(b1-4)[Fuc(a1-3)]GlcNAc
In short: as §1

[16] = molecular target: Fuc(a1-3)[Gal3S(b1-4)]Glc6S
In short: as §1

[17] = molecular target: Fuc(a1-3)[Gal3S(b1-4)]GlcNAc6S
In short: as §1

Gal(a1-6)Glc = molecular target: Gal(a1-6)Glc
In short: as §1

GalNAc(b1-4)GlcNAc = molecular target: GalNAc(b1-4)GlcNAc
In short: as §1

[18] = molecular target: GlcNAc(b1-2)Man(a1-3)[GlcNAc(b1-2)Man(a1-6)]Man(b1-4)GlcNAc(b1-4)GlcNAc
In short: as §1

[19] = molecular target: GlcNAc(b1-3)Gal(b1-3)GalNAc
In short: as §1

GlcNAc(b1-3)Gal(b1-4)Glc = molecular target: GlcNAc(b1-3)Gal(b1-4)Glc
In short: as §1

[20] = molecular target: Neu5Ac(a2-3)Gal(b1-3)GlcNAc(b1-3)Gal(b1-3)GlcNAc
In short: as §1

[21] = molecular target: Neu5Ac(a2-3)Gal(b1-4)[Fuc(a1-3)]GlcNAc(b1-3)Gal
In short: as §1

[22] = molecular target: Neu5Ac(a2-3)Gal(b1-4)[Fuc(a1-3)]GlcNAc(b1-3)Gal(b1-4)GlcNAc
In short: as §1

Neu5Ac(b2-6)GalNAc = molecular target: Neu5Ac(b2-6)GalNAc
In short: as §1

[23] = molecular target: Neu5Gc(a2-6)Gal(b1-4)GlcNAc
In short: as §1

Binder	glycan array binding signal (z-score) [1]	glycan array binding signal (z-score) [2]	glycan array binding signal (z-score) (Gal(a1-2)Gal)	glycan array binding signal (z-score) (Gal(a1-3)Gal(b1-3)GlcNAc)	glycan array binding signal (z-score) (Gal(a1-4)GlcNAc)	glycan array binding signal (z-score) [3]	glycan array binding signal (z-score) [4]	glycan array binding signal (z-score) [5]	glycan array binding signal (z-score) (Gal3S(b1-4)GlcNAc6S)	glycan array binding signal (z-score) (Gal3S6S(b1-4)GlcNAc)	glycan array binding signal (z-score) (Gal3S6S(b1-4)GlcNAc6S)	glycan array binding signal (z-score) (Gal4S6S(b1-4)GlcNAc)	glycan array binding signal (z-score) (Gal6S(b1-4)Glc)	glycan array binding signal (z-score) [6]	glycan array binding signal (z-score) [7]	glycan array binding signal (z-score) (Neu5Ac(a2-3)Gal(b1-4)Glc)	glycan array binding signal (z-score) [8]	glycan array binding signal (z-score) [9]	glycan array binding signal (z-score) [10]	glycan array binding signal (z-score) [11]	glycan array binding signal (z-score) [12]	glycan array binding signal (z-score) (Fuc(a1-2)[Gal(a1-3)]Gal)	glycan array binding signal (z-score) [13]	glycan array binding signal (z-score) [14]	glycan array binding signal (z-score) [15]	glycan array binding signal (z-score) [16]	glycan array binding signal (z-score) [17]	glycan array binding signal (z-score) (Gal(a1-6)Glc)	glycan array binding signal (z-score) (GalNAc(b1-4)GlcNAc)	glycan array binding signal (z-score) [18]	glycan array binding signal (z-score) [19]	glycan array binding signal (z-score) (GlcNAc(b1-3)Gal(b1-4)Glc)	glycan array binding signal (z-score) [20]	glycan array binding signal (z-score) [21]	glycan array binding signal (z-score) [22]	glycan array binding signal (z-score) (Neu5Ac(b2-6)GalNAc)	glycan array binding signal (z-score) [23]
B1	-0.259	1.21	-0.328	-0.366	-0.074	-0.381	-0.29	-0.521	3.66	5.12	6.44	3	0.086	-0.209	-0.566	-0.332	-0.476	-0.16	-0.211	-0.386	–	–	–	–	–	–	–	–	–	–	–	–	–	–	–	–	–
B2	0.228	–	–	–	–	–	-0.225	–	–	–	–	–	–	–	–	–	–	–	1.43	–	-0.186	-0.374	-0.086	0.988	0.752	2.25	0.491	0.204	-0.48	-0.157	1.43	-0.494	-0.189	-0.435	1.15	-0.582	-0.645
